Assay outcomes deposited in PubChem BioAssay by National Center for Advancing Translational Sciences (NCATS).
AmpC inh no det – blocks E. coli AmpC beta-lactamase in absence of detergent; AID 585; AmpC nitrocefin hydrolysis, absorbance 480 nm, no detergent; 1.8% of 71,000 active; Potency, µM (doses to about 28.7 µM), inactives show at the highest dose activity change, negative = inhibition; further: % of control where 0% means no effect
Target sequence (P00811 whole entry, looked up): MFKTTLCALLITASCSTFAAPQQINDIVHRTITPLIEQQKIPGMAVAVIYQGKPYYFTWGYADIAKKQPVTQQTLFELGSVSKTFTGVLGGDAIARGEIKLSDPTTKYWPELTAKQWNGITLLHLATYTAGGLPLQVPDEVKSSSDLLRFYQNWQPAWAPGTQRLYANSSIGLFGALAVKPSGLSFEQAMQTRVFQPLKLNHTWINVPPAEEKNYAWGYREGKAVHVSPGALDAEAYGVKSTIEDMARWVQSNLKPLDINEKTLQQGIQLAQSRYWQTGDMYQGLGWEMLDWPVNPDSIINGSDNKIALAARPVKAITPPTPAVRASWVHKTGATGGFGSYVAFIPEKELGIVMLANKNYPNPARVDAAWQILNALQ
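AmpC, 20 mM phosphate pH 7.0; 15 min cpd preinc, RT; start with nitrocefin (800 uM stock); A480 kinetic read, 20 s intervals, 4 min. No-enzyme wells = negative control.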
AmpC det inh – AmpC beta-lactamase inhibition, detergent assay. P00811. purified AmpC, nitrocefin hydrolysis with detergent. Potency, µM (top dose mostly 28.7 µM), for inactives: at the top dose activity change, negative = inhibition. 0.09% of 71,000 active. AID 584; active means well fitted curve in the direction sought with a large enough effect; inconclusive means small, poorly fitted or top-dose-only effect; further: on the % scale 0 is the no-effect control and ±100 the full control effect
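E. coli AmpC (5.3 nM) in 20 mM phosphate pH 7.0 with 0.01% Triton X-100, preincubated 15 min RT with compound; nitrocefin (2 uL of 800 uM stock) hydrolysis followed by 480 nm absorbance every 20 s over 4 min.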
LT uptake inh – blocks cellular internalization of anthrax lethal toxin; Cells, anthrax lethal toxin internalization, FRET ratio (460/530); Potency, µM (doses to about 40 µM), for inactives: at the highest dose activity change, negative = inhibition, usual class: inhibitors; 0.67% of 70,000 active; AID 912; further: on the % scale 0 is the no-effect control and ±100 the full control effect; nearly all actives have a fitted effect of over 50% in size
Prx2 Sm inh – blocks S. mansoni peroxiredoxin 2 enzymatic activity; 0.07% of 65,000 active; S. mansoni Prx2 activity coupled to TGR/GSH (TGR is thioredoxin glutathione reductase), NADPH fluorescence loss, qHTS; Potency, µM
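qHTS, coupled TGR/Prx2 format; 15 min compound preincubation at RT; reaction started with H2O2 (2.5 mM aliquot); kinetic NADPH fluorescence decrease, ex 365/em 450 nm.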
Numbers without * were called inactive; ? = inconclusive; nt = no result given; [ ] = another dose, or the depositor's remark. Most compounds without a hit are left out; they make up all but 2.4% or so of the library. Unless noted, the call rests on the fitted dose curve. Potency means the concentration at half of the fitted maximal effect.

SMILES	AmpC inh no det	AmpC det inh	LT uptake inh	Prx2 Sm inh
Cc1ccc(-c2nc(CS(=O)CC(=O)NCCN3CCCC3)c(C)o2)cc1 (stereo not drawn)	4µM*[single pt active]	15%	10%	>57
CCOC(=O)C(C)Sc1nnc(Cc2cc(=O)[nH]c(=O)[nH]2)n1-c1ccc(OCC)cc1 (stereo not drawn)	4µM*[single pt active]	11%	1%	>57
Cc1cc(C)cc(N(CC(=O)N2CCN(Cc3ccccc3)CC2)S(=O)(=O)c2c(C)noc2C)c1	4µM*[single pt active]	11%	-1%	>57
COC(=O)[C@@H]1O[C@@H](SCCN)[C@@H](O)[C@H](O)[C@H]1O	2%[5.75 µM]	-1%[5.75 µM]	-5%[8 µM]	>57
COc1ccc(NC(=O)Nc2cccc(C)n2)cc1	4µM*[single pt active]	10%	-13%	>57
COc1ccc(OC)c2c(=S)c3ccccc3[nH]c12	-20%	3%	?	>57
CCc1ccc(-c2cn(-c3nc(C)cc(C)n3)c(=N)o2)cc1	19%	12%	13µM*	>57
COc1ccc(NC(=O)NCCN2C(=O)C3C4C=CC(C4)C3C2=O)cc1 (stereo not drawn)	2.5µM*[single pt active]	12%	9%	>57
O=C(NCCN1CCCC1)c1ccc(CS(=O)(=O)c2c(Cl)cccc2Cl)o1	4µM*[single pt active]	13%	-9%	>57
Cc1ccccc1NS(=O)(=O)c1ccc(C2CNC(=O)C2)cc1 (stereo not drawn)	0%	18%	9%	>57
Cc1nn(C)c(C)c1S(=O)(=O)N1CCCC(C(=O)NC2CCCCCC2)C1 (stereo not drawn)	4µM*[single pt active]	13%	-17%	>57
Brc1ccc(-c2noc(CCc3ccccc3)n2)o1	4µM*[single pt active]	10%	?	>57
COc1cccc(-c2nc(NC3CCNCC3)c3ccccc3n2)c1	15%	3%	-23%	>57
Cc1cccc(CNc2ccnc(-c3ccccc3C(F)(F)F)n2)c1	1%	9%	?	>57
Cc1cccc2cc3ccc4ccccc4c3cc12	4%[5.75 µM]	-1%[5.75 µM]	?	>57
CCOc1ccc(N(CC(=O)Nc2ccc(C)cc2)S(=O)(=O)c2c(C)noc2C)cc1	3%	7%	?	>57
N#Cc1ccccc1-c1ccc2ncnc(NCc3cccs3)c2c1	-4%	4%	?	>57
c1ccc([P+](CC[P+](c2ccccc2)(c2ccccc2)c2ccccc2)(c2ccccc2)c2ccccc2)cc1	33%[5.75 µM]	-1%[5.75 µM]	7%[8 µM]	>57
O=C(Nc1ccc(S(=O)(=O)N2CCCCCC2)cc1)c1ccc(Br)o1	-11%	8%	1.6µM*	>57
COc1ccc(-c2nc(CS(=O)CC(=O)N3CCCC3)c(C)o2)cc1 (stereo not drawn)	4µM*[single pt active]	14%	15%	>57
O=C(Nc1cccc(-c2nnc(-c3ccccc3)o2)c1)c1ccc(Br)o1	52%	0%	10µM*	?
CCN1CCN(Cc2ccc(NC(=O)Nc3ccc(OC)cc3)cc2)CC1	4µM*[single pt active]	13%	-11%	>57
CCOc1ccc2[nH]c(C)c(CN3CCN(CC)CC3)c(=O)c2c1	-14%	6%	-18%	>57
COC(=O)C(C)Sc1nnc(Cc2cc(=O)[nH]c(=O)[nH]2)n1-c1cccc(OC)c1 (stereo not drawn)	4µM*[single pt active]	13%	0%	>57
CC(C)C[C@@H](CC(=O)N[C@H](CC(=O)N[C@@H]1CCNC[C@H]1C(=O)N[C@H](CC(=O)N[C@@H](CCC(=O)O)CC(=O)O)Cc1c[nH]c2ccccc12)C(C)C)NC(=O)[C@@H]1CNCC[C@H]1N	71%	-2%	-7%	>57
SMILES	AmpC inh no det	AmpC det inh	LT uptake inh	Prx2 Sm inh
CCOC(=O)c1cnc2c(C(F)(F)F)cccc2c1N1CCOCC1	33%	-7%	-9%	>57
O=C(C[C@H](c1ccccc1)c1c(O)c2ccccc2oc1=O)c1ccccc1	-1%[5.75 µM]	-3%[5.75 µM]	8%[8 µM]	>57
O=C(NCc1ccc2c(c1)OCO2)c1ccc(NS(=O)(=O)c2ccc3c(c2)OCCO3)cc1	10µM*	-2%	-9%	>57
O=C(c1ccc(COc2ccc(Cl)cc2)o1)N1CCN(Cc2ccc3c(c2)OCO3)CC1	91%	-6%	-22%	nt
CC1CCCCC1NC(=O)CC1Oc2ccccc2NC1=O (stereo not drawn)	4µM*[single pt active]	15%	-8%	>57
O=C1C2CC=CCC2C(=O)N1SC(Cl)(Cl)Cl (stereo not drawn)	?	-4%	3.2µM*	nt
CC(C)=CCC/C(C)=C/C=C/C1=CC2(C)CC1(C)C(/C=C(\C)CCC=C(C)C)CC2=O (stereo not drawn)	nt	nt	-8%[8 µM]	nt
O=C1C2CC=CCC2C(=O)N1CC1CCCO1 (stereo not drawn)	-11%	-2%	-12%	>57
Cc1nc2ccccc2c2oc(C(=O)NCCN3CCN(C)CC3)cc12	-16%	6%	?	>57
O=C(Nc1ccc2c(c1)OCO2)c1ccc(COc2ccc3c(c2)CCC3)o1	-20%	-4%	6.3µM*	>57
CC1CCCCN1CCNC(=O)CC1Oc2ccccc2NC1=O (stereo not drawn)	2.5µM*[single pt active]	13%	?	>57
O=C(O)Cc1cc(Cl)ccc1O	-13%[5.75 µM]	-5%[5.75 µM]	-7%[8 µM]	>57
O=C(Nc1ccccc1)N1CCC2(CC1)CCN(C(=O)c1cnccn1)CC2	0%	2%	-4%	>57
Cc1ccccc1CNc1nc(N)n(-c2ccccc2)n1	4µM*[single pt active]	6%	-6%	>57
O=C(NC1CCCCCC1)C1CCN(S(=O)(=O)c2cccc3cccnc23)CC1	23%	30%	-15%	>57
CCN1CCN(C(=O)CSCc2nc(-c3ccc(OC)c(OC)c3)oc2C)CC1	4µM*[single pt active]	11%	?	>57
O=C(c1ccco1)N1CCC2(CC1)CN(c1cccc(-c3ccccc3)c1)C2	102%	7%	-21%	>57
CCN1C(=O)[C@H]2[C@H]3[C@H](O)[C@H](O)C/C(=N/OC)[C@@H]3CC[C@@H]2C1=O	nt	nt	-19%[8 µM]	nt
CS(=O)(=O)c1nc(-c2ccco2)cc(C(F)(F)F)n1	-6%	13%	10µM*	>57
Cn1c(C(=O)NCCN2CCc3ccccc3C2)cc2c(=O)n(C)c3ccccc3c21	102%	7%	7.9µM*	>57
CN(CCc1ccc(Cl)c(Cl)c1)CCN1CCCCCC1	28%	-4%	?	>57
COc1cccc(-c2cnc(NCc3cc(Cl)ccc3O)n2C)c1	13µM*	8%	?	>57
Cc1ccc(OCCCC(=O)Nc2ccc(S(=O)(=O)Nc3cc(C)on3)cc2)cc1	10µM*[single pt active]	7%	4%	>57
COc1cccc(-c2ccc3ncnc(N(C)C)c3c2)c1	6.3µM*	10µM*	?	>57
Nc1nc(-c2ccccc2)cc(-c2ccccc2O)n1	6%	9%	10%	>57
CC(C)(C)C(=O)[C@@H]1[C@@H]2C(=O)N(c3ccc4c(c3)OCCO4)C(=O)[C@@H]2C2c3ccccc3C=CN21 (stereo partly drawn)	19%	-14%	1.3µM*	>57
Cc1cccc(CNc2cc(-c3ccccc3CN(C)C)ncn2)c1	21%	10%	-8%	>57
COCCNC(=O)CN1C(=O)COc2ccc(Cl)cc21	-14%	0%	-1%	>57
C[C@H](C(=O)O)c1cccc(Oc2ccccc2)c1	-10%[12.8 µM]	-3%[12.8 µM]	1%[3.58 µM]	>57
